Screening data: PubChem, National Center for Advancing Translational Sciences (NCATS)
Shown are actives, neighbours in structure and some others; about 12% of the full set was active somewhere.
G9a block: blocks human histone lysine methyltransferase G9a; Potency, µM (highest dose often 102 µM), inactives show top-dose activity, negative = inhibition, actives largely listed as inhibitors; G9a H3K9 monomethylation, AlphaScreen, 2 h; 350,000 tested, 8.8% active; AID 504332; further: on the % scale 0 is the no-effect control and ±100 the full control effect; nearly all actives have a fitted effect of over 75% in size
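Methyltransferase reactions run at room temperature for 2 h (20 nM enzyme, 500 nM biotin-H3K9 peptide, 20 uM SAM) after a 15 min compound preincubation; product detected by AlphaScreen beads and anti-H3K9me1 antibody.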
HP1b binding inh: inhibitors of HP1-beta chromodomain binding to methylated histone tails | P83916 | AlphaScreen HP1-beta / biotin-H3K9me3 peptide binding | Potency, µM (top dose mostly 114 µM), for the others: at the top dose activity change, negative = inhibition, usual class: inhibitors | 390,000 tested, 0.56% active | AID 540317; further: nearly all actives have a fitted effect of over 70% in size
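AlphaScreen: HP1-beta (50 nM) preformed 30 min with biotin-H3(1-18)K9me3 peptide (50 nM) in PBS pH 7.4, 0.01% Tween-20. Compound added for 30 min at RT, then streptavidin donor/nickel chelate acceptor beads (10 ug/mL) for 30 min.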
Sfp PPTase inh: Sfp phosphopantetheinyl transferase inhibition; Q9F4F7; Biochemical Sfp PPTase activity, qHTS; Potency, µM, for the others: largest response in the series, negative = inhibition, usual class: inhibitors; 310,000 tested, 3.5% active; AID 1490;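 further: the enzyme is Sfp with the accession as filed and its product quenches rhodamine fluorescence; 0% = enzyme reaction without inhibitor and -100% = no enzyme wells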
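Fluorescence-quenching assay: 15 nM Sfp-PPTase preincubated 15 min at room temperature with compound, then 5 uM rhodamine-CoA and 12.5 uM BHQ-2-labelled YbbR peptide added. Fluorescence (ex 525/em 598 nm) read at start and after 30 min; difference gives rate.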
L3MBTL1 block: inhibitors of human L3MBTL1; Q9Y468; AlphaScreen L3MBTL1–H3K9me1 peptide binding; Potency, µM (highest dose often 57.1 µM), for inactives: at the top dose activity, negative = inhibition, hits mostly inhibitors; 230,000 tested, 0.66% active; AID 485360; further: on the % scale 0 is the no-effect control and ±100 the full control effect; nearly all actives have a fitted effect of over 60% in size
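AlphaScreen assay: L3MBTL1 (50 nM final) was preincubated 30 min at room temperature with biotinylated H3(1-15)K9me1 peptide (75 nM final), then 30 min with library compounds; streptavidin donor and nickel chelate acceptor beads (10 ug/mL final) added, 30 min dark.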
BAZ2B inh: blocks human BAZ2B. Q9UIF8. AID 504333. 360,000 tested, 4.4% active. AlphaScreen BAZ2B-H3K14Ac peptide displacement. Potency, µM (titrated, usually from 114 µM), inactives show top-dose activity change, negative = inhibition, actives largely listed as inhibitors; further: on the % scale 0 is the no-effect control and ±100 the full control effect; nearly all actives have a fitted effect of over 60% in size
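Inhibition is scored as reduced AlphaScreen emission. The BAZ2B/b-H3(5-23)K14Ac complex (50 nM each) in PBS pH 7.4, 0.01% Tween-20 meets compound (up to 110 uM) for 30 min at RT before bead addition.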
JMJD2A Tudor: JMJD2A Tudor domain (human) inhibition; O75164; AlphaScreen JMJD2A-Tudor / H3K4me3 peptide binding; Potency, µM (titrated, usually from 114 µM), for inactives: at the highest dose activity change, negative = inhibition, usual class: inhibitors; 390,000 tested, 4.4% active; further: on the % scale 0 is the no-effect control and ±100 the full control effect; nearly all actives have a fitted effect of over 50% in size
An asterisk follows results filed as active; ? = inconclusive; / = no result given; ! = a repeat was not active; [ ] = another dose, or the depositor's remark. The call rests on the fitted dose curve; in most records, active means well fitted curve in the direction sought with a large enough effect; inconclusive means small, poorly fitted or top-dose-only effect, or another doubt; inactive means no such curve, though single readings can be large; an effect the other way counts as inactive or inconclusive. Potency means the concentration at half of the fitted maximal effect.

SMILES	G9a block	HP1b binding inh	Sfp PPTase inh	L3MBTL1 block	BAZ2B inh	JMJD2A Tudor
Cc1ccc(N2CCN(CCCN3C(=O)C4CCCN4C3=O)CC2)cc1 (configuration not stated)	8.9µM*	24%	-28%	5%	?	-21%
Cc1ccc(C(=O)N/C(=C/c2ccco2)C(=O)N2CCCCC2)cc1	50µM*	-3%	-3%	/	-9%	-19%
C#CCOCCOCCOCCNc1nc(N2CCN(C(=O)C([C@@H](C)O)n3cc([C@@H](N)CCCCN)nn3)CC2)nc(N2CCN(C(=O)[C@H](CCC(=O)O)n3cc([C@@H](N)[C@H](C)CC)nn3)CC2)n1 (some centres not stated)	/	18%	/	?	/	89µM*
CN1/C(=C\C(=O)c2cccs2)C(C)(C)c2ccccc21	247%[59 µM]	51%	-4%	115%	157%	10%
Cc1csc2nc(COC(=O)c3ccc(NC(=O)c4ccccc4Br)cc3)cc(=O)n12	-3%[59 µM]	22%	/	/	-4%	-19%
O=C(Nc1ccc(F)c(Cl)c1)C1Cc2ccccc2CN1S(=O)(=O)c1ccc(F)cc1 (configuration not stated)	11%[59 µM]	26%	/	/	?	-13%
CCC(C)N(C(=O)Cn1c(Cl)nc2c1c(=O)n(C)c(=O)n2C)C1CCS(=O)(=O)C1 (configuration not stated)	/	15%	8%	/	-5%	-14%
CCOC(=O)C1CCN(Cc2nc3ccc([N+](=O)[O-])cc3c(=O)n2-c2ccc(OC)cc2OC)CC1	32µM*	0%	5%	/	-38%	-28%
CS(=O)(=O)NCCCNc1ccc(Cl)cc1[N+](=O)[O-]	?	-13%	21%	/	?	13%
CCCOc1ccccc1C(=O)N1CCCCC1CCN1CCCCC1 (configuration not stated)	6%[59 µM]	35%	/	/	-2%	-9%
CCOc1ccccc1NC(=O)N(Cc1ccc(F)cc1)C1CCN(CC)CC1	-33%[59 µM]	24%	/	/	-11%	-9%
CCC(=O)N1CCc2cc(S(=O)(=O)CCC(=O)Nc3cccc(F)c3)ccc21	22µM*	36%	2%	9%	9%	7%
CN(CCN1CCOCC1)C(=O)CC1C(=O)NCCN1Cc1ccccc1C(F)(F)F (configuration not stated)	45µM*	46%	10%	/	-27%	-10%
COc1ccc(N2CCCC2)c(NC(=O)COc2ccccc2)c1	40µM*	?	-19%	/	?	?
Cc1nc(NCCOc2ccccc2)sc1C(=O)Nc1ccccc1	45µM*	25%	-5%	0%	-26%	-19%
N#CC(C#N)=C1C=CC=CN1/C(=C\c1ccccc1Cl)C(=O)c1ccccc1	14µM*	?	?	-2%	?	50µM*
Cc1nc(C)c(-c2csc(Nc3ccccn3)n2)s1	?	9%	-22%	-5%	?	-33%
COCCNc1nc2c(c(=O)n(C)c(=O)n2C)n1Cc1c(F)cccc1Cl	2%[59 µM]	17%	/	/	0%	-6%
Cn1cccc1CC(=O)N/N=C/c1ccco1	/	2%	-19%	-9%	?	-25%
C#CCOCCOCCOCCNc1nc(N2CCN(C(=O)Cn3cc(CC(C)O)nn3)CC2)nc(N2CCN(C(=O)Cn3cc(CC(C)O)nn3)CC2)n1 (configuration not stated)	?	30%	23%	4%	-5%	-2%
COc1ccc(NC(=O)c2c(NC(=O)CCC(=O)O)sc(-c3ccccc3)c2C)cc1	5.6µM*	-25%	16µM*	-1%	-34%	-19%
O=C(O)/C=C/C(=O)N1CCN(c2ccc(F)cc2)CC1	50µM*	-13%	-6%	-2%	-25%	-73%
CCCCC(=O)Nc1ccccc1C(C)C	9%	/	13%	-2%	-15%	/
COc1ccc(Cl)cc1S(=O)(=O)n1c([N+](=O)[O-])cnc1C	-15%[0.501 µM]	11%	71µM*	0%[2.29 µM]	?	1%
N=C(N)SCc1nc2ccccn2c1Br	-5%[59 µM]	12%	4%	11%	-5%	-11%
SMILES	G9a block	HP1b binding inh	Sfp PPTase inh	L3MBTL1 block	BAZ2B inh	JMJD2A Tudor
Cc1ccc2c(=O)c(C(=O)c3cccc(Cl)c3)cn(CC(=O)NC3CCCCC3)c2n1	3%[59 µM]	78%	/	/	0%	-12%
CC(=O)Nc1ccc(C=CC=Cc2cccc([N+](=O)[O-])c2)cc1	/	?	/	/	/	79µM*
CCC(C)CCCCCCCCCCC(=O)O (configuration not stated)	/	58%	/	/	/	50µM*
O=C(c1ccc2c(c1)N(Cc1ccccc1)C(=O)c1ccccc1S2(=O)=O)N1CCc2ccccc21	-25%[59 µM]	20%	/	/	-25%	-10%
Cc1ccc(NC(=O)c2c(C)cc(C)nc2SCC(=O)Nc2ccc(Br)cc2)cc1	-2%[59 µM]	34%	/	/	1%	1%
Cc1cc(C)c2cc3c(N)c(C(=O)N4CCc5ccccc5C4)sc3nc2c1	10µM*	15%	-16%	1%	3%	-16%
CCOC(=O)CSc1nc2c([nH]c3ccccc32)c(=O)n1-c1ccc(OCC)cc1	0%[59 µM]	19%[57 µM]	/	/	1%	?
CCCC(=O)N(c1ccc2oc(C)c(C(C)=O)c2c1)S(=O)(=O)c1ccc(C(=O)O)cc1	35µM*	-3%	12%	/	-2%	-14%
O=C(O)[C@H]1[C@H]2C[C@H]3c4[nH]c5ccccc5c4CCN3C[C@@H]2CC[C@@H]1O	/	/	17%	/	/	/
COc1ccc(CCNC(=O)c2c(C)oc3ncn(CC(C)C)c(=O)c23)c(OC)c1	-6%[59 µM]	24%	/	/	3%[57.1 µM]	-15%
COCCn1c(SCC(=O)c2ccc3c(c2)OCCO3)nnc1C(C)C	18µM*	-8%	?	8%	0%	79µM*
CCN(CC)c1ccc(NC(=O)c2cc3c(OC)cccc3[nH]2)cc1	8.9µM*	45µM*	-7%	/	20µM*	16µM*
CCCCN(CCCNC(=O)c1c(C)cc(=O)oc1C)c1ccccc1	50µM*	?	12%	-30%	45µM*	50µM*
Cc1ccc(CNC(=O)Nc2cc(C(=O)NCc3cccc(F)c3)ccc2N2CCCC2)cc1	26%[59 µM]	78%	/	/	14%	-9%
O=S(=O)(Nc1cccc(-c2ccc(N3CCCCCC3)nn2)c1)c1cccc(F)c1	32µM*!	18%	11%	/	-20%[57.1 µM]	-26%
CCOC(=O)Nc1sc(C)c(C)c1C(N)=O	40µM*	32%	-13%	-6%	11%	1%
Cc1cc(=O)n2[nH]c(SCc3ccccc3)nc2n1	13%	26%	8%	/	2%	19%
O=C(NC1CC(=O)N(c2ccc(Cl)cc2)C1)c1cccs1 (configuration not stated)	1%[59 µM]	15%	/	/	-1%	-1%
NC(CSC(c1ccccc1)(c1ccccc1)c1cccc2ccccc12)C(=O)O (configuration not stated)	/	?	/	/	/	56µM*
